Tested on: Vero E6 infected with SARS-CoV-2
Assay: inhibition of SARS-CoV-2 cytopathic effect; higher = more antiviral protection, active = above 15
Conditions: 48 h

Measured: inhibition of SARS-CoV-2 cytopathic effect

CN(C)CC(=O)Nc1ccc2[nH]c(=O)c3ccccc3c2c1
inactive: 1 nM 1.34% | 8.33 nM 2.81% | 100 nM 1.23% | 833.33 nM 5.19% | 10000 nM 6.44%

CN[C@@H](C)[C@H](O)c1ccccc1 [ephedrine]
inactive: 1 nM -1.32% | 8.33 nM -0.23% | 100 nM 1.57% | 833.33 nM 3.01% | 10000 nM -0.52%

C[C@@H]([C@@H](O)c1ccc(O)cc1)N1CCC(O)(c2ccccc2)CC1 [traxoprodil]
inactive: 1 nM 4.34% | 8.33 nM -0.79% | 100 nM -2.83% | 833.33 nM 1.39% | 10000 nM -1.06%

N[C@@H](Cc1cc(CP(=O)(O)O)cc(-c2ccccc2Cl)c1)C(=O)O
inactive: 1 nM 8.76% | 8.33 nM 0.31% | 100 nM 1.79% | 833.33 nM 1.85% | 10000 nM 1.74%

O=C(O)Cc1cccc(OCCCN(Cc2cccc(C(F)(F)F)c2Cl)CC(c2ccccc2)c2ccccc2)c1
inactive: 1 nM 0.26% | 8.33 nM 0.75% | 100 nM 2.25% | 833.33 nM 0.38% | 10000 nM 8.79%

CC(C)c1ccc(NC(=O)c2cccs2)c(-c2nc3ccccc3[nH]c2=O)c1
inactive: 1 nM -1.18% | 8.33 nM -0.5% | 100 nM 0.48% | 833.33 nM -0.61% | 10000 nM -1.09%

CCN(CCCc1ccccc1)CCCc1ccccc1 [alverine]
inactive: 1 nM -0.33% | 8.33 nM 1.03% | 100 nM -0.23% | 833.33 nM -0.58% | 10000 nM -0.57%

Nc1ncnc2c1C(=O)N(c1ccc([C@H]3CC[C@H](CC(=O)O)CC3)cc1)CCO2
inactive: 1 nM 4.58% | 8.33 nM 2.44% | 100 nM -0.31% | 833.33 nM 5.58% | 10000 nM 4.43%

CCOC(=O)[C@H](CCc1ccccc1)N[C@@H](C)C(=O)N(CC(=O)O)C1Cc2ccccc2C1 [delapril]
inactive: 1 nM -1.82% | 8.33 nM 0.71% | 100 nM 2.57% | 833.33 nM 2.28% | 10000 nM -1.55%

O=C(Nc1cccc(Cl)c1)Nc1ncc(CCNc2ncnc3ccsc23)s1
inactive: 1 nM 0.21% | 8.33 nM 0.43% | 100 nM 3.34% | 833.33 nM -0.89% | 10000 nM -1.37%

O=c1c2ccccc2oc2ccccc12 [xanthone]
inactive: 1 nM 1.22% | 8.33 nM 1.53% | 100 nM 1.84% | 833.33 nM -0.86% | 10000 nM -3.12%

COc1ccc(-c2sc(NC(=O)C(C)(C)C)nc2C)cc1S(=O)(=O)Nc1ccc(O)cc1 [PI4KIII-beta-inhibitor-1]
inactive: 1 nM -2.8% | 8.33 nM -1.82% | 100 nM 0.52% | 833.33 nM 0.18% | 10000 nM 5.19%

c1ccc2nc(C3=NCCN3)cnc2c1
inactive: 1 nM 2.54% | 8.33 nM 1.85% | 100 nM 1.24% | 833.33 nM 4.82% | 10000 nM 2.03%

Cc1cc(O)cc2c1O[C@](C)(CCC[C@H](C)CCC[C@H](C)CCCC(C)C)CC2 [D-delta-tocopherol]
inactive: 1 nM 1.56% | 8.33 nM 0.99% | 100 nM 2.25% | 833.33 nM 0.84% | 10000 nM -0.19%

COc1ccccc1NC(=O)OCC1CCN(C(=O)OC(C)(C)C)CC1
inactive: 1 nM 0.55% | 8.33 nM -0.78% | 100 nM 1.48% | 833.33 nM -0.14% | 10000 nM 0.81%

Fc1ccc([C@@H]2CCNC[C@H]2COc2ccc3c(c2)OCO3)cc1 [paroxetine]
inactive: 1 nM -4.2% | 8.33 nM -2.01% | 100 nM -2.05% | 833.33 nM -1.89% | 10000 nM -13.1%

O=C(N[C@H]1CN2CCC1CC2)c1ccc(Cl)cc1
inactive: 1 nM 1.35% | 8.33 nM 0.97% | 100 nM 1.21% | 833.33 nM 0.86% | 10000 nM 1.51%

Cc1ccc(S(=O)(=O)N2CCC[C@H]2c2ccc(F)cc2)cc1
inactive: 1 nM 0.31% | 8.33 nM -0.49% | 100 nM 0.49% | 833.33 nM 1.4% | 10000 nM 0.86%

O=C(/C=C/c1ccc2ccc(C(F)(F)F)cc2n1)c1ccncc1
inactive: 1 nM 1.93% | 8.33 nM 0% | 100 nM -3.01% | 833.33 nM 0.28% | 10000 nM 5.19%
